# Pf growth 48h – P. falciparum growth inhibition at 48 hours (one generation) | P. falciparum luciferase growth in erythrocytes, 48 h | Potency, µM (top dose mostly 28.7 µM), hits mostly inhibitors | actives 5.9% (n = 310,000)
#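 Luciferase-expressing parasites in RBCs, 2% Hct / 0.1% parasitemia final; RPMI 1640 + 0.5% Albumax; 37 C, 5% CO2, one generation; luminescence read-out, lower signal = inhibition.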
# Shiga toxin inh – Shiga toxin inhibition; Vero cells, Shiga toxin protein synthesis inhibition reporter; inhibition, % at 38.7 µM; actives 9.2% (n = 290,000); in the data active = inhibition mostly above about 28%, no sharp cut-off; inactive = mostly below about 43%
# Pf growth 96h – P. falciparum growth inhibition at 96 hours; Potency, µM (doses to about 28.7 µM), usual class: inhibitors; P. falciparum luciferase reporter growth, 96 h; actives 6.9% (n = 320,000); AID 504834
#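 Luminescence readout: decreased luciferase signal marks inhibited growth of reporter-expressing P. falciparum in infected red cells (2% hematocrit, 0.05% parasitemia final), exposed to compound two generations (96 h, 37 C, 5% CO2).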
# Sm TGR inh – inhibitors of Schistosoma mansoni thioredoxin glutathione reductase; Potency, µM (series often up to 114 µM), usual class: inhibitors; Q962Y6; actives 3% (n = 360,000); purified TGR, DTNB reduction, TNB absorbance 405 nm; note: nearly all actives have a fitted effect of over 60% in size
#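 Kinetic colorimetric format: TGR-catalysed, NADPH-driven DTNB reduction monitored via TNB absorbance. Enzyme dispensed at 20 nM; compound exposure 15 min at room temperature before reaction start.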
# NS1 function inh – influenza NS1 inhibition; Potency, µM (titrated, usually from 46.1 µM); actives 0.4% (n = 270,000); AID 2326; calls by dose curve; note: actives are rising curves; nearly all actives have a fitted effect of over 50% in size
#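 In this qHTS, NS1 from influenza A is expressed in budding yeast, where it slows growth. Cells are switched from glucose to 2% galactose medium (pH 6.0, -URA), treated with compound, and growth recovery is read at OD600.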
# CHX counter – counter-screen for Shiga toxin inhibitors: cycloheximide protein synthesis inhibition. cell reporter, cycloheximide protein synthesis inhibition counterscreen. max response, %. actives 12% (n = 300,000). AID 2314; in the data active = max response mostly above about 13%, no sharp cut-off; inactive = mostly below about 14%; note: read at 38.3 µM for the half of the compounds with a filed dose
# Hits are given with their value; n = inactive; u = inconclusive; x = no result given; [ ] = remark or other dose. Only some compounds are listed: those with a hit (about 21% of all), similar ones and a draw of the others. Unless noted, calls come from the whole dose curve; as a rule, active = well fitted curve in the direction sought with a large enough effect; inconclusive = small, poorly fitted or top-dose-only effect, or another doubt; inactive = no such curve, though single readings can be large; an effect the other way counts as inactive or inconclusive.
SMILES,Pf growth 48h,Shiga toxin inh,Pf growth 96h,Sm TGR inh,NS1 function inh,CHX counter
COc1c(C(=O)Nc2ccc(Cc3ccncc3)cc2)ccc2ccccc12,u,96,n,n,n,20
O=C(N/N=C/c1cn(-c2ccccc2)nc1-c1ccc2c(c1)OCCO2)c1ccncc1,n,50,n,n,x,29
CCc1ccc(Nc2n[n+](-c3ccccc3)c(-c3ccc(C(=O)O)cc3)s2)cc1,n,n,u,n,n,n
Cn1c(SCc2cc(=O)n3cc(Br)ccc3n2)nnc1C1COc2ccccc2O1 (stereo not drawn),x,n,n,n[11.4 µM],n,n
Cc1cc(C)nc(/N=C(\N)Nc2ccc(SC(F)F)cc2)n1,11.7µM,n,13.1µM,n,n,n
COc1ccc2c(c1)CCN1C2CCN2C(=O)CCC21 (stereo not drawn),n,n,n,n,n,n
Cc1ccc(-n2ncc(C(=O)NCCCN3CCCCC3)c2C2CCN(C(=O)OC(C)(C)C)CC2)c(C)c1,x,x,x,n,x,x
C=CCOC(=O)C(C#N)c1nc2ccccc2nc1N1CCC(C(=O)OCC)CC1 (stereo not drawn),1.2µM,n,n,n,n,n
C1=C[C@@H]2CCN(Cc3ccccc3)Cc3cccc(c32)C1,8.3µM,x,7.4µM,u,x,x
COCCCNc1ncnc2c1c(-c1ccccc1)cn2-c1ccc(C)c(Cl)c1,x,x,x,n,x,x
O=C(N/N=C/c1ccccc1O)c1cccc2ccccc12,11.7µM,n,n,n,n,13.2
Cc1ccc(Cl)cc1N1CCN(C(=O)Cc2c(C(=O)O)c(C)cn2C)CC1,x,x,x,n,x,x
Cc1ccc(C2SCC(=O)N2Cc2cn3ccsc3n2)o1 (stereo not drawn),n,n,14.7µM,u,n,n
CC(=O)c1ccccc1NC(=O)COc1ccc(N(C)S(=O)(=O)c2ccc(C)c(C)c2)cc1,10µM,x,12µM,n,x,x
Cc1ccc(C(CC(=O)O)NC(=O)CCNC(=O)c2ccco2)cc1 (stereo not drawn),n,x,n,n,x,x
Cc1ccc(-c2nc(N3CCOCC3)sc2C(=O)N2CCOCC2)cc1,n,23.8,n,n,n,n
O=C(/C=C/c1ccccc1)N1CCN(C(=O)c2ccco2)CC1,n,n,x,n,n,n
CC1CCN(C(=O)c2cccc(NC(=O)c3nsc4ccccc34)c2)CC1,x,x,x,n,x,x
CN(C)CC/C=C1/c2ccccc2Sc2c(O)cc(Cl)cc21,u,n,0.83µM,n,u,n
Nc1ccc(Oc2ccc([N+](=O)[O-])cc2[N+](=O)[O-])cc1,x,n,u,n,n,n
O=C(/C=C\c1ccccc1)NC1CC(=O)N(c2ccccc2)C1 (stereo not drawn),x,x,x,n,x,x
Cc1ccc(S(=O)(=O)N2CCCC(c3nc(-c4ccc(C)o4)no3)C2)cc1 (stereo not drawn),n,n,x,n,n,n
O=C(O)c1cccc(CSc2ncn[nH]2)c1,n,n,n,n,n,7.6
Cc1ccccc1Cn1nnc(-c2cccc(C(=O)O)c2)n1,n,124,n,n,n,56
COc1cc2nc(N(CCCN(C)C)C(=O)c3ccc(C(=O)c4ccccc4)cc3)sc2cc1OC,u,x,u,n,x,x
SMILES,Pf growth 48h,Shiga toxin inh,Pf growth 96h,Sm TGR inh,NS1 function inh,CHX counter
O=C(CN(CCc1ccccc1)S(=O)(=O)c1ccc(Cl)cc1)N/N=C/c1ccccc1C(=O)O,n,n,n,n,x,n
CN(C)S(=O)(=O)c1ccc(C(=O)Nc2c(C(=O)Nc3ccc(F)cc3)oc3ccccc23)cc1,x,x,x,n,x,x
O=C(CSc1ncccn1)NCc1cccc(Cl)c1,n,95,n,n,x,42
Cc1ccc(NC(=O)CC(=O)Nc2ccc(C)cc2C)c(C)c1,n,n,n,n,n,n
COc1ccc2ccc(C(C)(C(C)=O)C(=O)OC(C)C)cc2c1 (stereo not drawn),n,x,u,n,x,x
Cc1ccc2c(c1)c1nc3ccccc3nc1n2C,n,n,n,n,n,19.0
CCOC(=O)C(C(=O)OCC)C(=O)c1cc(OC)c(OC)c(OC)c1,n,n,u,n,n,n
Cc1cccc(NC(=O)C2CCN(C(=O)c3ccc(F)cc3)CC2)n1,n,x,n,n,x,x
CC(Nc1nc(=S)nc(Nc2ccc(F)cc2)[nH]1)c1ccccc1 (stereo not drawn),12µM,x,10µM,n,u,n
Cc1ccc(N2C(=O)C3C4C=CC(CC4)C3C2=O)cc1[N+](=O)[O-] (stereo not drawn),n,x,n,50.1µM,n,n
O=C(c1ccc2ccccc2c1)N1CCN(Cc2ccccc2)CC1,n,82.5,n,n,n,27.8
CC(=O)c1sc(N2CCOCC2)nc1-c1ccccc1,n,n,n,n,x,n
Cc1ccc(-n2ncc(-c3nn[nH]n3)c2N)cc1,n,n,n,n,n,n
CCCCn1c(=N)n(CC(O)COc2ccccc2)c2ccccc21 (stereo not drawn),5.2µM,n,u,n,n,n
COc1cccc(NC(=O)CCc2c(C)nn(-c3ccc(N4CCOCC4)nn3)c2C)c1,n,n,n,n,n,n
COc1ccc(-c2cc(C(=O)Nc3ccc(Cl)cc3Cl)c3ccccc3n2)cc1OC,u,n,n,n,n,n
Cc1ccc(C(=O)NCC(=O)OCC(=O)c2ccccc2)s1,n,x,n,n,x,x
O=C(Nc1ccc(F)c(F)c1)C1=COCCO1,n,x,n,n,x,x
N#CCOc1ccc2oc(-c3ccco3)cc(=O)c2c1,n,n,n,n,x,n
COC(c1ccccc1)c1nnc(CCC(=O)NC2CCCCC2)o1 (stereo not drawn),n,n,n,n,n,17
CSc1nc(-c2ccco2)nn1C(=O)c1ccccc1,u,n,n,16µM,n,n
OC(COc1ccc(OCc2ccccc2)cc1)CN1CCOCC1 (stereo not drawn),n,n,x,n,n,19.6
COc1cc(N(C(=O)Cc2cccs2)C(C(=O)NC2CCCCC2)c2cccc(OC)c2OC)ccc1-n1cnnn1 (stereo not drawn),10.4µM,n,n,n,n,n
O=C(NCCCN1CCOCC1)C1CCN(S(=O)(=O)c2ccccc2)CC1,n,x,n,n,x,x
CC(=O)c1ccc(N2CCN(c3nc4ccccc4c4nc(-c5cccc(C)c5)nn34)CC2)cc1,x,x,x,n,x,x
